Source: PubChem BioAssay AID1159580 (chemical genetic matrix, 2015)
Values joined by “and” are separate entries in the source; they are usually repeats but may differ in a detail not shown here. Identical values can stand only once. Among all 5,500 compounds or so, about 2,000 (36%) were called active. Roughly 18% stayed inconclusive and do not appear here. Cut-off read from the data, not from the text of the source: active = normalized growth mostly below about 0.91 (no sharp cut-off); inconclusive = no clear call, values can overlap the other calls; inactive = mostly above about 0.92. This is one part of the list. Some compounds were tested as several samples or in several runs, with calls that do not always agree.

Test: chemical genetic growth profiling, strain panel (AID 1159580);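 note: tested at 20 µM; growth read once vehicle control cultures reached saturation at 30 °C; 1 = growth at the plate median or of vehicle wells; lower values mean less growth of the strain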
Details: S. cerevisiae deletion strains, growth OD

Fc1ccc(C(c2ccc(F)cc2)N2CCN(C/C=C/c3ccccc3)CC2)cc1
normalized growth (locus YAL013W, strain DEP1, stronger effect = lower value): 0.996 (inactive) and 0.961 (inactive)
normalized growth (locus YAL021C, strain ccr4, stronger effect = lower value): 0.625 (active)
normalized growth (locus YAL026C, strain drs2, stronger effect = lower value): 0.0836 (active)
normalized growth (locus YAL030W, strain snc1, stronger effect = lower value): 0.293 (active)
normalized growth (locus YAL040C, strain CLN3, stronger effect = lower value): 1.02 (inactive)
normalized growth (locus YBL061C, strain skt5, stronger effect = lower value): 0.214 (active)
normalized growth (locus YBR009C, strain hhf1, stronger effect = lower value): 0.263 (active)
normalized growth (locus YBR021W, strain FUR4, stronger effect = lower value): 0.978 (inactive)
normalized growth (locus YBR023C, strain chs3, stronger effect = lower value): 0.22 (active)
normalized growth (locus YBR171W, strain sec66, stronger effect = lower value): 0.662 (active)
normalized growth (locus YBR229C, strain ROT2, stronger effect = lower value): 0.989 (inactive)
normalized growth (locus YBR231C, strain swc5, stronger effect = lower value): 0.147 (active)
normalized growth (locus YBR279W, strain paf1, stronger effect = lower value): 0.488 (active)
normalized growth (locus YCL011C, strain gbp2, stronger effect = lower value): 0.221 (active)
normalized growth (locus YCL016C, strain dcc1, stronger effect = lower value): 0.234 (active)
normalized growth (locus YCL029C, strain bik1, stronger effect = lower value): 0.945 (inactive)
normalized growth (locus YCL061C, strain MRC1 (second series), stronger effect = lower value): 0.96 (inactive)
normalized growth (locus YCL069W, strain vba3, stronger effect = lower value): 0.18 (active)
normalized growth (locus YCR088W, strain abp1, stronger effect = lower value): 0.374 (active)
normalized growth (locus YDL005C, strain med2, stronger effect = lower value): 0.263 (active)
normalized growth (locus YDL035C, strain GPR1, stronger effect = lower value): 0.976 (inactive)
normalized growth (locus YDL040C, strain nat1, stronger effect = lower value): 0.666 (active)
normalized growth (locus YDL074C, strain BRE1, stronger effect = lower value): 0.904 (inactive)
normalized growth (locus YDL101C, strain DUN1, stronger effect = lower value): 0.973 (inactive)
normalized growth (locus YDL134C, strain PPH21, stronger effect = lower value): 0.993 (inactive)
normalized growth (locus YDL185W, strain tfp1, stronger effect = lower value): 0.966 (inactive)
normalized growth (locus YDL192W, strain arf1, stronger effect = lower value): 0.973 (inactive)
normalized growth (locus YDR001C, strain nth1, stronger effect = lower value): 0.442 (active)
normalized growth (locus YDR069C, strain doa4, stronger effect = lower value): 0.479 (active)
normalized growth (locus YDR101C, strain arx1, stronger effect = lower value): 0.967 (inactive)
normalized growth (locus YDR137W, strain rgp1, stronger effect = lower value): 1.01 (inactive)
normalized growth (locus YDR150W, strain NUM1, stronger effect = lower value): 0.985 (inactive) and 0.925 (active)
normalized growth (locus YDR159W, strain sac3, stronger effect = lower value): 0.15 (active)
normalized growth (locus YDR162C, strain NBP2, stronger effect = lower value): 0.966 (inactive)
normalized growth (locus YDR195W, strain ref2): 1.05 (inactive)
normalized growth (locus YDR297W, strain sur2, stronger effect = lower value): 0.322 (active)
normalized growth (locus YDR318W, strain mcm21, stronger effect = lower value): 0.951 (inactive)
normalized growth (locus YDR334W, strain swr1, stronger effect = lower value): 0.208 (active)
normalized growth (locus YDR335W, strain msn5, stronger effect = lower value): 0.368 (active)
normalized growth (locus YDR363W, strain ESC2, stronger effect = lower value): 0.922 (inactive)
normalized growth (locus YDR388W, stronger effect = lower value): 0.88 (active)
normalized growth (locus YDR392W, strain spt3, stronger effect = lower value): 0.104 (active)
normalized growth (locus YDR502C, strain sam2, stronger effect = lower value): 0.988 (inactive)
normalized growth (locus YEL003W, strain gim4, stronger effect = lower value): 0.326 (active)
normalized growth (locus YEL037C, strain rad23, stronger effect = lower value): 0.215 (active)
normalized growth (locus YEL061C, strain CIN8 (second series), stronger effect = lower value): 0.229 (active)
normalized growth (locus YEL061C, strain CIN8, stronger effect = lower value): 0.991 (inactive)
normalized growth (locus YER015W, strain faa2, stronger effect = lower value): 0.346 (active)
normalized growth (locus YER016W, strain bim1, stronger effect = lower value): 0.715 (active)
normalized growth (locus YER110C, stronger effect = lower value): 0.974 (inactive)
normalized growth (locus YER111C, strain swi4, stronger effect = lower value): 0.663 (active)
normalized growth (locus YER155C, strain BEM2 (second series), stronger effect = lower value): 0.736 (active)
normalized growth (locus YER155C, strain BEM2, stronger effect = lower value): 1.01 (inactive)
normalized growth (locus YER167W, strain BCK2, stronger effect = lower value): 1.01 (inactive)
normalized growth (locus YFR010W, strain ubp6, stronger effect = lower value): 0.297 (active)
normalized growth (locus YGL078C, strain dbp3, stronger effect = lower value): 0.994 (inactive)
normalized growth (locus YGL086W, strain mad1, stronger effect = lower value): 0.999 (inactive)
normalized growth (locus YGL167C, strain pmr1, stronger effect = lower value): 1.01 (inactive)
normalized growth (locus YGL173C, strain kem1, stronger effect = lower value): 0.794 (active)
normalized growth (locus YGL227W, strain vid30, stronger effect = lower value): 0.243 (active)
normalized growth (locus YGL240W, strain doc1, stronger effect = lower value): 0.819 (active)
normalized growth (locus YGL248W, strain PDE1, stronger effect = lower value): 0.99 (inactive)
normalized growth (locus YGL253W, strain hxk2, stronger effect = lower value): 0.0972 (active)
normalized growth (locus YGR078C, strain PAC10, stronger effect = lower value): 0.976 (inactive)
normalized growth (locus YGR135W, strain pre9, stronger effect = lower value): 0.942 (inactive)
normalized growth (locus YGR229C, strain SMI1, stronger effect = lower value): 0.919 (inactive) and 0.24 (active)
normalized growth (locus YGR252W, strain gcn5, stronger effect = lower value): 1.07 (inactive)
normalized growth (locus YHR013C, strain ard1, stronger effect = lower value): 0.149 (active)
normalized growth (locus YHR027C, strain rpn1, stronger effect = lower value): 0.556 (active)
normalized growth (locus YHR030C, strain SLT2, stronger effect = lower value): 0.994 (inactive) and 0.988 (inactive)
normalized growth (locus YHR079C, strain IRE1 (second series), stronger effect = lower value): 0.972 (inactive)
normalized growth (locus YHR079C, strain IRE1, stronger effect = lower value): 0.991 (inactive)
normalized growth (locus YHR094C, strain hxt1, stronger effect = lower value): 0.977 (inactive)
normalized growth (locus YHR129C, strain ARP1, stronger effect = lower value): 0.992 (inactive)
normalized growth (locus YHR142W, strain chs7, stronger effect = lower value): 0.127 (active)
normalized growth (locus YHR200W, strain rpn10, stronger effect = lower value): 0.973 (inactive)
normalized growth (locus YIL066C, strain RNR3, stronger effect = lower value): 0.965 (inactive)
normalized growth (locus YIL073C, strain SPO22, stronger effect = lower value): 1.52 [resistant] (active)
normalized growth (locus YIL125W, strain kgd1, stronger effect = lower value): 0.986 (inactive)
normalized growth (locus YIR030C, strain dcg1, stronger effect = lower value): 0.98 (inactive)
normalized growth (locus YJL092W, strain hpr5, stronger effect = lower value): 0.282 (active)
normalized growth (locus YJL095W, strain BCK1 (second series), stronger effect = lower value): 0.0776 (active)
normalized growth (locus YJL095W, strain BCK1, stronger effect = lower value): 0.918 (inactive) and 0.981 (inactive)
normalized growth (locus YJL115W, strain asf1, stronger effect = lower value): 0.435 (active)
normalized growth (locus YJL129C, strain trk1, stronger effect = lower value): 0.215 (active)
normalized growth (locus YJL134W, strain LCB3, stronger effect = lower value): 0.983 (inactive)
normalized growth (locus YJL154C, strain vps35, stronger effect = lower value): 0.686 (active)
normalized growth (locus YJL164C, strain tpk1, stronger effect = lower value): 0.176 (active)
normalized growth (locus YJL166W, strain qcr8, stronger effect = lower value): 0.19 (active)
normalized growth (locus YJL168C, strain set2, stronger effect = lower value): 0.977 (inactive)
normalized growth (locus YJL187C, strain SWE1 (second series), stronger effect = lower value): 0.946 (inactive)
normalized growth (locus YJL187C, strain SWE1, stronger effect = lower value): 0.231 (active)
normalized growth (locus YJR043C, strain POL32, stronger effect = lower value): 0.983 (inactive)
normalized growth (locus YJR066W, strain TOR1, stronger effect = lower value): 0.928 (inactive)
